The source of these data is PubChem BioAssay (NCI).

SMILES strings stand for the structures. Values joined by “and” are separate entries in the source; they are usually repeats but may differ in a detail not shown here. Identical values can stand only once. Compounds without any hit were thinned out: in the full panel of roughly 83,000, 20% have a hit.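 Treatment: one concentration, 48 hours, 96-well format. Scoring: percent growth, with anything below 10 considered active.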 Values without a mark were called inactive. Active and inactive are the calls of the source.

The first experiment relates to OVCAR-4 ovarian. As to the kind of experiment: NCI-60 one-dose screen, 48 h (100 = growth as untreated, 0 = no growth, -100 = all killed). As to conditions: 1 µM. How it is done:
Growth inhibition of the OVCAR-4 human tumor cell line is measured as a screen for anti-cancer activity. Cells are grown in 96 well plates and exposed to the test compound for 48 hours. Compounds are tested at a single concentration, which is 10^-5 M for most compounds. The reported endpoint is percent growth (GI% or GIPRCNT), where numbers from 0 - 100% represent growth inhibition, and numbers from -100% - 0 represent cell death. For example, a value of 40 represents 60% growth inhibition. A value of 0 means no net growth occurred over the course of the experiment. A value of -40 indicates 40% of cells at the beginning of the experiment died by the end of the experiment. A value of -100 means all cells are dead at the end of the experiment.
NCI-60 Human Tumor Cell Lines Screen was performed using the standard one-dose NCI protocol, which is described in more detail at https://dtp.cancer.gov/discovery_development/nci-60/default.htm.
Compounds with GIPRCNT values below 10 were considered active. Activity score was based on GIPRCNT using the following formula: […]
Score is 0 for GIPRCNT values of 100 or above, 50 for GIPRCNT values of 0, and 100 for GIPRCNT values of -100.
Consider `CC/C(=C(\c1ccc(O)cc1)c1ccc(OCCNC)cc1)c1ccccc1`, for which the growth was 111%.
Consider `CC/C(=C(/c1ccc(O)cc1)c1ccc(OCCN(C)C(=O)CCOCCNC(=O)Cc2ccc3c(c2)CN([C@@H]2CCC(=O)NC2=O)C3=O)cc1)c1ccccc1`, for which the growth was 102%.

Still in this experiment, the particulars now being: 10 µM.
As for `CC/C(=C(\c1ccc(O)cc1)c1ccc(OCCNC)cc1)c1ccccc1`, the growth was 88.7%.
For `CC/C(=C(/c1ccc(O)cc1)c1ccc(OCCN(C)C(=O)CCOCCNC(=O)Cc2ccc3c(c2)CN([C@@H]2CCC(=O)NC2=O)C3=O)cc1)c1ccccc1`, the growth was 75.7%.

Staying with this experiment, now noted: 10 µM unless noted.
In the case of `N/C(=N\c1nc2ccc([N+](=O)[O-])cc2s1)NC(=O)Nc1ccccc1Cl`, the growth was -26.5% (active).
For the compound `Cc1ccc2c(c1)nc(-c1ccccc1)n2CC(=O)N=Nc1c(O)[nH]c2ccc(Cl)cc12`, the growth is -71.3% (active).
Turning to `COc1ccccc1/C=C/c1cccc(NC(=S)NCCCCN(C)C)c1`, the growth is -79.7% (active).
`CCCCNc1ccc2c3c(cccc13)C(=O)N(c1cccc(-c3nn(-c4ccccc4)cc3-c3nc4ccccc4s3)c1)C2=O`: the growth is 101%.
For `Cc1nn(-c2ccccc2)c2nc(C)n(C(=O)N/N=C/c3ccccc3)c(=O)c12`, the growth is 101%.
Take `NS(=O)(=O)c1ccc(N2N=C(c3ccc(NC(=O)Nc4ccccc4)cc3)CC2c2ccc(Br)cc2)cc1` (stereo not given): the growth was -85.2% (active).
Regarding `Fc1ccc(N2CC(Cn3c(C(F)(F)F)cc4c(Cl)ncnc43)C2)c(F)c1`, the growth was -27.1% (active).
As for `CCCCCCCOc1ccc(S(=O)(=O)Nc2ccc(C)c(F)c2C(=O)O)cc1`, the growth was 90.1%.
Take `COc1ccccc1NC(=O)c1ccc(NC(=O)CCl)s1`: the growth was 65.2%.
Consider `OC(c1ccccc1)(c1ccccc1)C1CCN(c2ccc3nnc(Cl)n3n2)CC1`, for which the growth was 30.3%.
Same read-out and setting: the figure for `CN(C)c1ccc(/C=C/c2n(Cc3ccc4ccccc4c3)c3ccccc3[n+]2Cc2ccc3ccccc3c2)cc1` is -79% (active).
Consider `COc1ccc(N=Nc2c(N)nn3c(-c4ccc5c(c4)C=S=C5)ccnc23)cc1`, for which the growth was 24.3%.
As to `Cc1ccccc1Nc1nnc(-c2c[nH]c3ccccc23)o1`, the growth was 79.9%.
`O=C(CSc1nnc(-c2ccc(-c3nc4ccc(Cl)cc4[nH]3)cc2)o1)Nc1ccccc1`: the growth was 37.9%.
Turning to `O=C(CSc1nc2sc3c(c2c(=O)n1-c1ccc(Cl)cc1)CCCC3)NNC(=O)c1ccc(F)cc1`, the growth was 83.9%.
As for `COc1cc(CNC(=O)C[C@H](C)CCC=C(C)C)ccc1OCc1cn(-c2ccc(Cl)cc2Cl)nn1`, the growth was 49.7%.
On to `Cc1ccc(S(=O)(=O)Nc2ccc(-c3ccc4c(c3)NC(=O)/C4=C\c3ccc[nH]3)cc2)cc1`, for which the growth is 83.3%.
In the case of `COC(=O)c1cc(C(=O)C(Br)Br)n2c1ccc1c3ccccc3ccc12`, the growth was 48.8%.
In the case of `C=CC(=O)Nc1ccc(C(=O)/C=C/c2ccc(N(C)C)cc2)c(O)c1`, the growth was 39%.
`COC(=O)c1c(C(=O)OC)c2c3ccccc3c3ccccc3n2c1C(=O)C(C)(C)C`: the growth is 57.6%.
In the case of `COc1ccc(NC(=O)Cn2c(/C=C/c3ccc([N+](=O)[O-])cc3)nc3ccccc3c2=O)cc1`, the growth was 16.4%.
On to `N#CC1=C(c2ccco2)Nc2c(c(-c3ccccc3)nn2-c2ccccc2)C12C(=O)Nc1ccc(Cl)cc12` (stereo not given), for which the growth is 9.94% (active).
For `NC1(c2ccc(-c3ccc4ncnc(NCc5ccccc5)c4c3)cn2)COC1`, the growth was 106% and 109%.
Same read-out and setting: the figure for `C#CCN(C)CCCOc1ccc(N(C)C(=O)c2cc(C(C)C)c(O)cc2O)cc1Cl` is 36.1%; for `Nc1nn2c(-c3cc4cc(Br)ccc4oc3=O)ccnc2c1N=Nc1ccccc1` it is -5.33% (active).
As for `COc1cc2cc(C(=O)N3C[C@@H](CCl)c4c3cc(OC(=O)N(CCC(=O)N3CCN(C)CC3)C3CCCCC3)c3ccccc43)[nH]c2c(OC)c1OC`, the growth was -83.5% (active).
On to `CS(=O)(=O)Nc1cc(-c2ccc3ncnc(N4CCc5cc(F)c(Cl)cc54)c3c2)cnc1Cl`, for which the growth was 10.6%.
Turning to `COC(=O)c1cc(C(=O)C(C)(C)C)n2c3ccccc3c3ccccc3c12`, the growth was 85.9%.
`Cc1[nH]nc2ccc3nc(-c4cn[nH]c4C(F)(F)F)c4c(c3c12)CCCC4`: the growth is 29.6%.
The same measure, in the same setting: next, `CC(Nc1ncnc2ccc(-c3ccc4oc(N)nc4c3)cc12)c1ccccc1` (stereo not given): -85.8% (active); `O=C(CSc1nc2c(c(=O)[nH]1)CCCC2)Nc1ccccc1C(=O)O`: 125%; `CC1=C(C(=O)OC(C)C)C(c2ccc(O)cc2)NC(=O)N1` (stereo not given): 100%.
Consider `COC(=O)c1cc(C(C)=O)n2c3ccccc3c3ccccc3c12`, for which the growth is 44.3%.
In the case of `Cn1cc(-c2cc(N)n3nc(-c4c[nH]c5ccccc45)cc3n2)c2cc(Br)ccc21`, the growth is -40.6% (active).
As for `O=C(Nc1ccc(F)cc1)Nc1nc2ccc([N+](=O)[O-])cc2s1`, the growth is 16.4%.
On to `CC(C)(C)OC(=O)N1C/C(=C\c2ccc(F)cc2)C(=O)/C(=C/c2ccc(F)cc2)C1`, for which the growth was -9.66% (active).
